Out of some 22,000 compounds screened, about 220 (1%) were called active. Rule as the data show it: active = inhibition above about 35%; inactive = the rest. The full list was thinned out, with actives kept by preference.

Mitogen-activated protein kinase kinase kinase 5 (Homo sapiens), sequence (Q99683 whole entry, looked up): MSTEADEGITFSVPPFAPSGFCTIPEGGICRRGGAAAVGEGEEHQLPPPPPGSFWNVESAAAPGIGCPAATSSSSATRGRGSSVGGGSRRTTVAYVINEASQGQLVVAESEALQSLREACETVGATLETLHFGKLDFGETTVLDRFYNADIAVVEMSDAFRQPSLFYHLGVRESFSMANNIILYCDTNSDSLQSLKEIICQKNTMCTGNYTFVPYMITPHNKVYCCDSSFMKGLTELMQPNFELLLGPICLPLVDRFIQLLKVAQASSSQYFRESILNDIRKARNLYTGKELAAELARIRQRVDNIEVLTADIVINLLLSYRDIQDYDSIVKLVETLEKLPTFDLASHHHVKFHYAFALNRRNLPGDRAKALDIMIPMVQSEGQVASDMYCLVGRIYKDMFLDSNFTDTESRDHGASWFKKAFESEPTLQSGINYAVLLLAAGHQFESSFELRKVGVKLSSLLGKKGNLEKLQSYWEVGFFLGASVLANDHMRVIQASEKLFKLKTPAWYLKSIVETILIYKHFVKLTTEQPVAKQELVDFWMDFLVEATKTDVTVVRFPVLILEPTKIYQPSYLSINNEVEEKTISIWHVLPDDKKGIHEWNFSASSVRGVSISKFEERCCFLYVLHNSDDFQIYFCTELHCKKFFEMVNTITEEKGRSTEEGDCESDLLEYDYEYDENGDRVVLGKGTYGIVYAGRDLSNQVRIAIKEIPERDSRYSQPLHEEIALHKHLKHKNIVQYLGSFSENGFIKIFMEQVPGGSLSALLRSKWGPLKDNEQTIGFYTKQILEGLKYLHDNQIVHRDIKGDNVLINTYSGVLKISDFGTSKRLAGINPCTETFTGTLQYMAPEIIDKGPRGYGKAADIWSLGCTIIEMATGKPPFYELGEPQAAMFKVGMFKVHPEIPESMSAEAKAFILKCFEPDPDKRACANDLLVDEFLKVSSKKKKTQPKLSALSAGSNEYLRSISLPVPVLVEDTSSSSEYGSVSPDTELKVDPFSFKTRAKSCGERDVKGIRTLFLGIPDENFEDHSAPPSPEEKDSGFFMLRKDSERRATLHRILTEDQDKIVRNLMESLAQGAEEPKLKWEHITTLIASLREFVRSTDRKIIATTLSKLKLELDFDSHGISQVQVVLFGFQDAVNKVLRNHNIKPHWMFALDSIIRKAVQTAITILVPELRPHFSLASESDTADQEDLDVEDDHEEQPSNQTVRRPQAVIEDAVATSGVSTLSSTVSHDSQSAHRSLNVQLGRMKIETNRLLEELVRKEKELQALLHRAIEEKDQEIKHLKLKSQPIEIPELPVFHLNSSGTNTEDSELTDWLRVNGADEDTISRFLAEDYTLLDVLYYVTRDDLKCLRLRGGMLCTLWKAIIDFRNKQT

This experiment has as its target Mitogen-activated protein kinase kinase kinase 5 (Homo sapiens) (UniProt Q99683). The experiment in a line: ASK1 kinase inhibitors, primary screen, biochemical, AlphaScreen (AID 1159602).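 Also: 0% = median of compound wells and 100% = no enzyme.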 As to conditions: AlphaScreen MKK6 phosphorylation by ASK1, luminescence; at 7.44 µM; hits give high values.
In the case of `O=C(NCCOc1ccccc1)c1cnc(Nc2cccnc2)s1`, the inhibition was 4.63% (inactive).

Take `CN(C)c1cccc(Nc2nccc(Nc3ccccc3)n2)c1`: the inhibition is 13% (inactive).

In the case of `CNC(=O)c1ccccc1Nc1ccnc(Nc2ccc(N3CCOCC3)cc2)c1`, the inhibition was 8.11% (inactive).

`CCCN1CCN(c2c(Cl)cccc2NC(=O)Nc2ccc(Br)cc2)CC1`: the inhibition is -17.3% (inactive).

As to `O=C1CCCN1CCCNc1nc(-c2ccccc2)nc2nc[nH]c12`, the inhibition is -3.38% (inactive).

Regarding `O=C1CCCN1CCCNc1cc(NCc2cccnc2)ncn1`, the inhibition is 2.26% (inactive).

For `Cc1ccccc1-c1cscc1Nc1cnn(-c2cccc(C(=O)Nc3ccc(N4CCOCC4)cc3)c2)c1`, the inhibition was 37.8% (active).

Turning to `CCCNc1cc(NC2CCN(Cc3ccccc3)CC2)nc(N)n1`, the inhibition is 6.95% (inactive).

Regarding `CC(C)n1cnc2c(NCc3cccc(C(F)(F)F)c3)nc(Nc3ccc(OC(F)(F)F)cc3)nc21`, the inhibition is -3.35% (inactive).

For the compound `FC(F)(F)c1cccc(CNc2nc(N3CCN(Cc4ccc5c(c4)OCO5)CC3)nc3c2ncn3-c2ccccc2)c1`, the inhibition is 36.7% (active).

As to `Cc1[nH]ncc1-c1ccc(NC(=O)CCc2ccccc2)cc1`, the inhibition was 1.62% (inactive).

For `CC(C)n1c(N2CCOCC2)nc2c(Nc3ccc(Oc4ccccc4)cc3)ncnc21`, the inhibition is -3.94% (inactive).

Consider `O=C(NCc1ccccc1)c1cnc(NCc2ccc3c(c2)OCO3)s1`, for which the inhibition was -19.1% (inactive).

Take `O=C(NC1CC1)c1ccc(-c2nc(NC3CC3)c3ncn(C4CCCCC4)c3n2)cc1`: the inhibition is -4.59% (inactive).

As for `CC(C)n1cnc2c(NC3CCN(Cc4ccccc4)CC3)nc(NC3CCN(Cc4ccccc4)CC3)nc21`, the inhibition was 8.61% (inactive).

Turning to `c1ccc(CN2CCC(Nc3nc(Nc4ccc(N5CCOCC5)cc4)c4ncn(C5CCCCC5)c4n3)CC2)cc1`, the inhibition is 22.4% (inactive).

As for `O=C(Cc1ccc(Br)cc1)N1CCCC(Nc2cccc3cnccc23)C1` (stereo not given), the inhibition is -21.7% (inactive).

As to `CNC(=O)c1cc(F)ccc1Nc1cc(Nc2ccc3nc[nH]c3c2)ncc1C(F)(F)F`, the inhibition is -2.41% (inactive).

With `Cc1cc(NC2CCN(Cc3ccccc3)CC2)nc(Nc2ccccc2)n1`, the inhibition is 12.7% (inactive).

On to `CCN(CC)C(=O)C1CCCN(c2nccc(NCc3nc4ccccc4[nH]3)n2)C1` (stereo not given), for which the inhibition is 4.76% (inactive).

For `Cc1cnc(Nc2cnccn2)nc1NCc1cccnc1`, the inhibition was -9.12% (inactive).

Turning to `CCCNc1nc(-c2cccc(C(C)=O)c2)ncc1C`, the inhibition was -6.63% (inactive).

For the compound `Nc1nc(NCCCN2CCCC2=O)cc(Nc2cnccn2)n1`, the inhibition is 0.26% (inactive).

Turning to `CC(C)n1cnc2c(NCc3ccccc3)nc(NC3CCC(O)CC3)nc21` (stereo not given), the inhibition is -16.8% (inactive).

Regarding `Cc1cc(NCc2nc3ccccc3[nH]2)nc(N2CCOCC2)n1`, the inhibition is -7.53% (inactive).

For the compound `CCN(CC)C(=O)C1CCCN(c2nc3ncnc(NCCN4CCOCC4)c3[nH]2)C1` (stereo not given), the inhibition is 1.62% (inactive).

As for `O=C(NCCN1CCOCC1)C1CCN(c2ccc(Nc3ccccc3)nn2)CC1`, the inhibition is 6.22% (inactive).

Turning to `CCN(CC)c1nc(NCCCN2CCCC2=O)nc(N2CCC(N3CCOCC3)CC2)n1`, the inhibition is 2.42% (inactive).

On to `O=C(NCCN1CCOCC1)c1ccc2nc(N3CCCC3CO)sc2c1` (stereo not given), for which the inhibition is 3.28% (inactive).

As to `COc1cc(Nc2ncnc3c2nc(N2CCN(Cc4ccc5c(c4)OCO5)CC2)n3C(C)C)cc(OC)c1OC`, the inhibition was 10.6% (inactive).

For the compound `CN(C)c1cccc(Nc2ncc(C(=O)Nc3ccc4c(c3)OCO4)s2)c1`, the inhibition is 24.2% (inactive).

Regarding `CCCNc1nc(-c2cccc(C(C)=O)c2)nc2nc[nH]c12`, the inhibition was 6.62% (inactive).

Regarding `O=C(NC1CC1)c1ccc(-c2ncc(C(=O)Nc3ccc(N4CCOCC4)cc3)s2)cc1`, the inhibition is 1.95% (inactive).

For the compound `CC(C)n1cnc2c(NC3CCN(Cc4ccccc4)CC3)nc(Nc3ccc(N4CCOCC4)cc3)nc21`, the inhibition was 45% (active).

`Nc1cccc(-c2nc(NCCc3ccc(O)cc3)c3ncn(Cc4ccc(C(F)(F)F)cc4)c3n2)c1`: the inhibition was 3.28% (inactive).

Turning to `c1cnc(Nc2nc(NC3CC3)c3[nH]cnc3n2)cn1`, the inhibition was -8.13% (inactive).

Consider `Cn1nccc1-c1cc(F)cc(-c2ccnc(Nc3ccc(-n4cnc(N5CCOCC5)n4)cc3)n2)c1`, for which the inhibition is 21.1% (inactive).

As for `COc1ccc2c(c1)C[C@H](C(=O)Nc1ccc(-c3cn[nH]c3)cc1N(C)CCN(C)C)NC2`, the inhibition is 5.32% (inactive).

`c1ccc(CN2CCC(Nc3nc(N4CCc5ccccc5C4)nc4c3ncn4-c3ccsc3)CC2)cc1`: the inhibition was 9.04% (inactive).

`COc1cc2nc(NCc3cccnc3)nc(NCCN3CCOCC3)c2cc1OC`: the inhibition was -7.09% (inactive).

As to `CC(=O)Nc1ccc(Nc2nc(Nc3ccc(-n4ccnc4)cc3)nc3c2ncn3-c2ccsc2)cc1`, the inhibition is 4.85% (inactive).

Take `COc1nc(Nc2ccccc2)nc(-c2csc3ccccc23)n1`: the inhibition is -2.87% (inactive).

As for `Cc1ccc(C(=O)N2CCCC(Nc3cccc4cncc(C)c34)C2)cc1F` (stereo not given), the inhibition is -24.3% (inactive).

With `O=C(Cc1cn(-c2ccc(N3CCC(N4CCOCC4)CC3)nn2)c2ccccc12)NCCCN1CCCC1=O`, the inhibition was -20.2% (inactive).

Turning to `COc1cc(Nc2nc(N3CCc4ccccc4C3)nc3c2ncn3-c2ccccc2)cc(OC)c1OC`, the inhibition was 38.8% (active).

`Cn1c(C2COc3ccccc3O2)nc2ccc(-c3cn[nH]c3)cc21` (stereo not given): the inhibition is 8.71% (inactive).

Turning to `CC(=O)c1cccc(-c2ccc(C(=O)Nc3ccccc3)s2)c1`, the inhibition is -3.18% (inactive).

As to `CCN(CC)c1nc(Nc2cc(OC)c(OC)c(OC)c2)nc(Nc2nc3ccccc3n2C)n1`, the inhibition was 3.84% (inactive).

As for `CC(C)n1cnc2c(Nc3ccc(N4CCOCC4)cc3)nc(Nc3ccncc3)nc21`, the inhibition is 4.78% (inactive).

With `FC(F)(F)c1ccc(Cn2cnc3c(NCc4nc5ccccc5[nH]4)nc(N4CCOCC4)nc32)cc1`, the inhibition is -1.96% (inactive).

Take `CCCNc1nc(N2CCc3ccccc3C2)nc2c1ncn2-c1ccccc1`: the inhibition was 6.17% (inactive).

On to `O=C(NC1CC1)c1ccc(-c2nc(C(=O)NCc3cccc(C(F)(F)F)c3)cs2)cc1`, for which the inhibition is -7.56% (inactive).

For `COc1ccc(-c2cccc(C(=O)Nc3ccccc3)n2)cn1`, the inhibition is -3.52% (inactive).

`Cc1cccc(CC(=O)Nc2cnn(-c3cccc(-c4nn[nH]n4)c3)c2)c1`: the inhibition is 1.78% (inactive).

Turning to `CC(=O)Nc1ccc(NC(=O)c2csc(N3CCC(N4CCOCC4)CC3)n2)cc1`, the inhibition is 14.1% (inactive).

Source of the values: PubChem BioAssay AID1159602 (The Scripps Research Institute Molecular Screening Center, 2016).
